Results on 25 compounds are retold here after PubChem BioAssay.

Structures are written as SMILES. A number with no mark means an inactive call.

The assay can be described thus: probe aXIP binding to arrayed compounds – biochemical, NeuroSMM set, 635/667 nm fluorescence, primary screen (AID 1119).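 Also: probe is the protein aXip251-270 applied at 1 µg/mL to compound-printed slides; binding of probe to printed compounds measured as 667 nm fluorescence plus signal to noise.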 Conditions: small-molecule microarray, higher = more signal, called active from +8 up or from −8 down.
`COCCOC(=O)N1C(=O)[C@@]2(c3cc(C#CC4(O)CCCCCC4)ccc31)[C@H](C(=O)N1CCCCCCC1)[C@H]1C(=O)O[C@H](c3ccccc3)[C@H](c3ccccc3)N1[C@@H]2c1ccc(O)cc1`: the composite Z-score is 0.108. With `C=CCC(OC(C)=O)[C@@H]1[C@@H](N(Cc2cc3ccccc3o2)C(=O)Cc2ccc(F)cc2)c2cc(OCCCO)ccc2N1C(=O)c1ccc(-c2ccccc2)cc1` (stereo not given in full), the composite Z-score was -0.765. With `O=C(CS)NCCCCCNC(=O)[C@H]1C[C@H]2C(=O)N[C@@H](Cc3ccccc3)C(=O)N2[C@H]1c1ccc(O)cc1`, the composite Z-score was -0.65.

On to `CO[C@H]1COC(=O)CC=C[C@@H](C)COC(=O)[C@@H](C)NC(=O)CC=C[C@@H]1C`, for which the composite Z-score was 2.3.

For the compound `CCC(=O)[C@]12O[C@@]3([C@@H]4C(=O)OCC[C@@H]41)N(Cc1ccccc1)C(C)=C(C(=O)OC)[C@@H](c1ccccc1)N3C2=O`, the composite Z-score was -0.428. In the case of `C[C@]1(C(=O)NCCN2CCOCC2)c2ccccc2C(=O)N(Cc2ccccc2)[C@H]1c1ccc(CO)cc1` it was -0.61; in that of `CC[C@H]1C2=C3C(CC[C@H]4C(OC)OC[C@](C)([C@@H]34)N(C(=O)OC(C)(C)C)C2)C(CO)C1CO` (stereo not given in full), 0.067.

As to `O=C1c2ccccc2[C@@]2(Cc3ccccc3N(CC(F)(F)F)C2=O)[C@H](c2ccc(CO)cc2)N1C1CCCCC1`, the composite Z-score was -0.336. In the case of `C=C(C(=O)CC[C@H](OC(=O)c1ccccc1-c1ccccc1C(=O)O)c1ccc(CO)o1)C(C)C` it was -0.555. `CC1=C([C@H](O)CCc2ccccc2)[C@H](CO)[C@@H]2C(=O)N(Cc3ccccc3)C(=O)[C@@H]2C1`: the composite Z-score is 0.39. Turning to `O=C1O[C@H](c2ccccc2)[C@H](c2ccccc2)N2[C@H]1[C@@H](C(=O)NC[C@H](O)c1ccccc1)[C@]1(C(=O)Nc3ccc(C#CC4=CCCCC4)cc31)[C@H]2c1ccc(OCCO)cc1`, the composite Z-score was 0.318. In the case of `COc1cc(Cc2cc3c(c(CCc4ccccc4)n2)[Si](C(C)C)(C(C)C)OC3)cc(OC)c1OC` it was -0.334; in that of `CO[C@H]1O[C@H](CO)[C@@H](OC(=O)CCc2ccccc2)[C@@H]2OC(=O)[C@H](Cc3cccc(Br)c3)C/C=C/C[C@@H](Cc3cccc(Br)c3)C(=O)O[C@@H]12`, 0.258. On to `Cc1ccc(S[C@]2(C(=O)NCCCN(C)C)CC(=O)N(C3CCCCC3)[C@@H]2c2ccc(CO)cc2I)cc1`, for which the composite Z-score is -0.102. Take `COC(=O)[C@@]1(Cc2ccccc2CN=[N+]=[N-])N=C(c2ccc(OCCCO)cc2)O[C@H]1c1ccccc1N=[N+]=[N-]`: the composite Z-score was -0.22.

As to `CO[C@@H]1COC(=O)[C@H](C)NC(=O)CC=C[C@@H](C)[C@H](OC)COC(=O)[C@H](C)NC(=O)CC=C[C@H]1C`, the composite Z-score was 0.137. As for `COCCOC(=O)N1C(=O)[C@@]2(c3cc(C#CCNC(N)=O)ccc31)[C@H](c1ccc(OCCO)cc1)N1[C@H](c3ccccc3)[C@H](c3ccccc3)OC(=O)[C@H]1[C@@H]2C(=O)Nc1nc2ccccc2s1`, the composite Z-score was -0.0202. In the case of `C=CC[C@@]1(C(=O)N2CCOCC2)N=C(c2ccc(OCCCO)cc2)O[C@@H]1c1ccccc1` it was 0.0379. `COc1cc2c(cc1OC)CN(C(=O)[C@H]1[C@@H]3C(=O)O[C@@H](c4ccccc4)[C@@H](c4ccccc4)N3[C@@H](c3ccc(O)cc3)[C@]13C(=O)Nc1ccc(C#CC4(O)CCCCCC4)cc13)CC2`: the composite Z-score was 1.04. In the case of `O=C/C=C/c1ccccc1Cl`, the composite Z-score is -0.02.

For `C=CCC(OC(C)=O)[C@@H]1[C@@H](N(Cc2cccc3ccccc23)C(=O)Cc2ccc(F)cc2)c2cc(OCCCO)ccc2N1C(=O)Cc1ccc2ccccc2c1` (stereo not given in full), the composite Z-score was -0.227. Under `CC(=O)NCCCC[C@@H]1NC(=O)[C@@H]2C[C@H](C(=O)NCCCCCNC(=O)CS)[C@H](c3ccc(O)cc3)N2C1=O` stands 1.43. Under `C[N+](C)(C)CCCCNC(=O)[C@@H]1C[C@@H]2C(=O)N3CCC[C@H]3C(=O)N2[C@@H]1c1cccc(OCCO)c1` stands 2.6; under `O=C(NCC(O)CO)[C@]1(Cc2ccccc2)N=C(c2ccc(OCCCO)cc2)O[C@@H]1c1ccccc1` (stereo not given in full), 0.749.

On to `COC(=O)Cn1c(C(=O)N2CCCC2)cc2c1C[C@H]1CN(C(=O)c3ccccc3)[C@@](Cc3ccccc3)(C(=O)OC)[C@@H]21`, for which the composite Z-score is 0.0529.
